Sampled rows, rich in hits. Any-hit rate of the full collection: about 3.3%.
BoNT-F LC inh: blocks Botulinum neurotoxin F light chain protease | Multiplex microsphere protease cleavage assay, flow cytometry | inhibition, % at 10 µM | 0.22% of 360,000 active; in the data active = inhibition above about 35%, passing the limit was not always enough; inconclusive = no clear call, values can overlap the other calls; also: plate controls were buffer without enzyme for full effect and enzyme alone for no effect
BoNT A protease: inhibitors of Botulinum neurotoxin A light chain protease. inhibition, % at 10 µM. multiplex microsphere protease substrate cleavage, flow cytometry. 0.17% of 360,000 active. AID 588499; also: plate controls were buffer without enzyme for full effect and enzyme alone for no effect
PriA SSB inh: blocks PriA binding to SSB C-terminal tail | AlphaScreen SSBct-PriA binding, biotinylated peptide | inhibition, % at 33 µM | 0.6% of 430,000 active | AID 1272365; in the data active = inhibition mostly above about 37%, no sharp cut-off; inactive = mostly below about 20%;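 also: plate controls were negative control peptide for no effect and reference peptide for full effect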
Anthrax LF prot: inhibitors of Bacillus anthracis lethal factor protease; inhibition, % at 10 µM; 0.12% of 360,000 active; P15917; AID 588501; multiplex microsphere protease cleavage assay, LF; also: plate controls were buffer without enzyme for full effect and enzyme alone for no effect
MazF activator: increases E. coli MazEF RNase cleavage of RNA. P0AE70. activation, % at 20 µM. 0.32% of 350,000 active. FAM/BHQ RNA-DNA oligo cleavage fluorescence, 5 h; in the data active = activation above about 50%
Target sequence (P0AE70 whole entry, looked up): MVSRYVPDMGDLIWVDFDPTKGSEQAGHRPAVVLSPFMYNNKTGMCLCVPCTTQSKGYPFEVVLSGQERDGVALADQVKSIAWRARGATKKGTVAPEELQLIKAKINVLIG
Bead autofluor: counter-screen for toxin protease inhibitors: compound fluorescence. fluorescence intensity (no concentration beside the values). 3.1% of 360,000 active. compound autofluorescence counterscreen, microsphere flow cytometry; active compounds read high; in the data active = fluorescence intensity above about 16000; inconclusive = no clear call, values can overlap the other calls
* = called active by the depositor; ? = inconclusive; nt = no result shown; + = active, no number. Rule as the data show it, unless noted: active = inhibition above about 30%; inconclusive = no clear call, values can overlap the other calls; inactive = below that.

SMILES	BoNT-F LC inh	BoNT A protease	PriA SSB inh	Anthrax LF prot	MazF activator	Bead autofluor
COc1ccc(NC(=O)CSc2ncn(-c3ccccc3)n2)cc1Cl	4.9	4.9	-3.3	-14.2	-6.6	19084*
COc1ccccc1-c1nnc(Sc2nc([N+](=O)[O-])nn2C)o1	0.2	-0.4	4.6	-3.1	-3.5	16481*
O=C(CCSc1nnc2scc(-c3ccccc3)n12)NCc1ccc2c(c1)OCO2	-1.7	-2.1	1.8	-10.2	6.9	16498*
CCOC(=O)C1C(c2ccccc2O)NC(=O)NC1(O)C(F)(F)F (configuration not stated)	18.1	1.3	-3.1	-5.0	6.4	3336
Clc1cccc(-c2nc(NCc3cccnc3)c3ccccc3n2)c1	14.4	14.0	-2.0	-14.0	-0.4	17205*
COc1ccc(Cl)cc1NC(=O)NCCNc1ccc(-n2cccc2)nn1	nt	nt	-17.0	nt	nt	nt
C#CCOCCOCCOCCNc1nc(N2CCN(C(=O)[C@H]([C@@H](C)CC)n3cc([C@@H](N)CO)nn3)CC2)nc(N2CCN(C(=O)[C@H]([C@@H](C)CC)n3cc([C@@H](N)Cc4ccc(O)cc4)nn3)CC2)n1	-23.8	-0.3	2.0	-4.4	8.6	4775
O=C(Oc1coc(CSc2nnc(NC(=O)C3CC3)s2)cc1=O)c1ccc(Br)o1	nt	nt	-13.0	nt	nt	nt
CCOC(=O)Cc1[nH]nc2c1C(c1cccc(OC)c1OC)C(C#N)=C(N)O2 (configuration not stated)	14.6	0.3	-4.4	2.2	3.1	4690
COCCNC(=O)N1CCC(CSCc2ccco2)CC1	nt	nt	-7.0	nt	nt	nt
CO[C@@H](CNC(=O)C(=O)Nc1cc2c3c(c1)CC(=O)N3CCC2)c1ccco1	nt	nt	-10.0	nt	nt	nt
COCCNC(=O)c1c(NC(=O)c2ccc(Br)o2)n(Cc2ccccc2)c2nc3ccccc3nc12	-0.5	35.3*	-22.8	10.7	-14.2	3089
Cc1ccc(S(=O)(=O)N2CCN(c3nc(C(C)C)c4c(c3C#N)CC(C)(C)OC4)CC2)cc1	7.4	3.7	-14.9	-1.0	-8.6	22172*
COc1ccc(-c2cc(C(=O)N3CCc4ccccc4C3)no2)cc1OC	-3.8	-1.3	-10.2	-5.1	4.5	21095*
Cc1cc(=O)[nH]c(-n2nc(-c3cccs3)cc2NC(=O)c2ccc(Br)o2)n1	nt	nt	3.0	nt	nt	nt
COc1cc(S(=O)(=O)Nc2cccc(C(=O)O)c2)c(OC)cc1Cl	5.5	?	-4.2	0.3	-6.8	20274*
NC(=NOC(=O)Cc1ccccc1)c1cccnc1	nt	nt	-11.7	nt	nt	nt
COCCn1c(SCC(=O)Nc2ccc3c(c2)OCCO3)nnc1-c1c[nH]c2ccccc12	-0.3	1.8	-0.1	-5.4	-2.4	22982*
CCOc1ccc(C(=O)Nc2cc(-c3cn4nc(OC)ccc4n3)ccc2C)cc1OCC	nt	nt	-9.0	nt	nt	nt
CSc1ccc(NC(=O)c2ccnn2C)cc1	nt	nt	-2.0	nt	nt	nt
CCc1nnc(NC(=O)C2=Cc3cc(OC)ccc3OC=C2)s1	nt	nt	-6.0	nt	nt	nt
CN1CCN(C(CNC(=O)C(=O)Nc2ccc(F)c(Cl)c2)c2ccsc2)CC1 (configuration not stated)	nt	nt	12.0	nt	nt	nt
CNC(=O)CN1C(=O)NC(Cc2c[nH]c3ccccc23)C1=O (configuration not stated)	0.1	-1.0	-3.9	-2.9	3.8	5105
O=c1[nH]c(=S)n(CCC2=CCCCC2)c(O)c1C=NCc1cccnc1	-5.0	?	nt	-7.5	nt	24166*
Cc1cc(C)n(-c2ncc(NC(=O)Nc3cc(F)cc(F)c3)cn2)n1	nt	nt	-9.0	nt	nt	nt
SMILES	BoNT-F LC inh	BoNT A protease	PriA SSB inh	Anthrax LF prot	MazF activator	Bead autofluor
CCOC(=O)c1ccc(NC2c3ncccc3C(=O)N2Cc2ccc(F)cc2)cc1 (configuration not stated)	-2.0	-1.4	-8.5	-2.9	-2.6	24047*
O=C(CSc1nccn1-c1ccc(F)cc1)NCc1ccc(F)cc1	1.2	-0.3	5.8	-1.5	-15.5	4205
O=C1NC(=O)C2(Cc3ccccc3N3CCCC32)C(=O)N1c1ccccc1 (configuration not stated)	-4.8	1.1	-2.1	-1.2	1.5	3927
COc1ccc(NC(=O)Cc2csc(SCc3ccc(Cl)cc3)n2)cc1OC	nt	nt	14.0	nt	nt	nt
COc1cc(C(=O)NCCCN2CCCC2=O)cc(OC)c1OC	1.5	-0.8	-3.3	-3.7	-4.0	11282
COc1ccc(-c2cc(C(=O)N3CCCc4ccccc43)no2)cc1OC	0.6	0.6	3.0	-1.3	-2.9	22113*
COc1cccc2cc(C(=O)N3CCN(Cc4nc5ccccc5[nH]4)CC3)oc12	nt	nt	-14.0	nt	nt	nt
CCOc1cc(-c2nc3c(C)cccn3c2NC[C@H]2CCCO2)ccc1O	nt	nt	3.3	nt	nt	nt
CCSc1ccccc1C(=O)NCC(C)(O)c1cc2ccccc2s1 (configuration not stated)	nt	nt	8.0	nt	nt	nt
CCNc1nc(Oc2ccc(C(=O)OC)cc2)nc(N(C)C)n1	0.7	0.1	-5.8	1.6	2.5	2738
NC(=O)C1CCCN1S(=O)(=O)c1ccccc1 (configuration not stated)	nt	nt	12.0	nt	nt	nt
COc1ccc(CCNC(=O)CC2Nc3ccccc3NC2=O)cc1 (configuration not stated)	-7.9	0.5	-4.2	-13.1	7.2	6877
Cc1cc(OC2CCN(S(=O)(=O)CCCOc3ccccc3)CC2)cc(=O)n1C	nt	nt	3.0	nt	nt	nt
CC(=O)Nc1cc(C)nn1-c1nc(C)cc(=O)[nH]1	nt	nt	24.0	nt	nt	nt
CCOC(=O)C1C(=O)NC(N2CCCCC2)=NC1c1ccccc1 (configuration not stated)	1.0	-0.8	-8.4	-1.6	-5.1	22677*
COc1ccc2nc(NC(=O)CN(c3ccc(C)cc3)S(=O)(=O)c3c(C)nn(C)c3C)sc2c1	-5.9	-3.7	8.6	-4.3	-2.8	20805*
O=C(NCCC(c1ccccc1)c1ccccc1)C(=O)Nc1ccncc1	nt	nt	47.0*	nt	nt	nt
Cc1cccn2cc(-c3ccc(S(=O)(=O)N4CCCCC4)cc3)nc12	4.4	0.6	-9.0	0.6	-3.1	4319
CCc1c(C)nc2c(-c3ccccc3)c(C)nn2c1NCCc1ccc(OC)c(OC)c1	nt	nt	-22.0	nt	nt	nt
Cc1cc(C(=O)CN2C(=O)NC(Cc3c[nH]c4ccccc34)C2=O)c(C)n1C (configuration not stated)	-8.6	-4.2	-2.4	-4.4	3.5	23788*
CC1(C)CC(NC(=O)C23CCC(C)(C2Br)C3(C)C)CC(C)(C)N1 (configuration not stated)	34.6*	5.9	1.0	5.0	-1.3	3593
CC(C)(C)c1ccccc1OCCCCCNCCO	10.2	12.2	-6.6	-11.0	11.0	18177*
Cc1cc(Nc2ccccc2)c2c([N+](=O)[O-])ccc(C)c2n1	-5.2	0.0	60.4*	-0.6	6.2	2643
CN(c1ccccc1)c1ccc(/C=C/[N+](=O)[O-])cc1	23.3	69.8*	3.5	29.2	10.8	8391
CCOC(=O)Cn1nnnc1CN(Cc1cccs1)Cc1cc2cc(C)cc(C)c2[nH]c1=O	-1.1	-0.6	-12.7	4.2	-3.8	23938*
SMILES	BoNT-F LC inh	BoNT A protease	PriA SSB inh	Anthrax LF prot	MazF activator	Bead autofluor
Cc1cc(C)cc(-n2ccn(Cc3nc(-c4ccc(C(C)(C)C)cc4)no3)c(=O)c2=O)c1	nt	nt	3.0	nt	nt	nt
Cc1ccc(-n2nc3c([n+]2[O-])CCc2c-3no[n+]2[O-])cc1	-2.0	-2.4	-6.8	0.6	-1.3	21683*
O=C(c1cnccn1)N1CC(C(=O)N2CCN(c3ccccc3Cl)CC2)C1	nt	nt	-17.0	nt	nt	nt
C=CCn1c(O)c(C(CC)=Nc2ccccc2NC(C)=O)c(=O)[nH]c1=O	-5.2	0.5	-19.6	4.6	3.1	8842
N#Cc1cc([N+](=O)[O-])c(-n2nnc3ccccc32)c([N+](=O)[O-])c1	-3.5	-0.1	0.9	0.2	3.2	4249
CCOc1ccc(NC=CC(=O)c2ccccc2)c([N+](=O)[O-])c1	nt	nt	43.2*	nt	nt	nt

From PubChem
